Gal4-VP16 FLuc – counter-screen for ROR gamma inhibitors: Gal4-VP16 reporter; Drosophila S2 Gal4-VP16 UAS-luciferase, luminescence, 20 h; Potency, µM (highest dose often 53.6 µM), inactives show at the highest dose activity, negative = inhibition, usual class: inhibitors; 3.5% of 310,000 active;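 further: Gal4-VP16 expression switched on by copper sulfate through the metallothionein promoter; nearly all actives have a fitted effect of over 50% in size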
Luc counter – Kinase-Glo luciferase inhibition (counter-screen). Q27757. 0.28% of 200,000 active. Potency, µM (doses to about 38.3 µM), inactives show at the highest dose activity change, negative = inhibition, usual class: inhibitors. Kinase-Glo luciferase, ATP luminescence, 8 min; further: nearly all actives have a fitted effect of over 60% in size
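Inhibition of Kinase-Glo luciferase light generation was assessed at 10 uM ATP in pH 7.2 imidazole buffer, with luminescence measured after eight minutes at ambient temperature.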
RORgamma inh – inhibitors of mouse ROR gamma transcriptional activity | Drosophila S2 Gal4-RORgamma UAS-luciferase reporter, 20 h | Potency, µM (top dose mostly 53.6 µM), for the others: at the highest dose activity change, negative = inhibition, hits mostly inhibitors | 5.4% of 310,000 active | AID 2551; further: nearly all actives have a fitted effect of over 60% in size
Target sequence (P51450 whole entry, looked up, the tested form may be a part): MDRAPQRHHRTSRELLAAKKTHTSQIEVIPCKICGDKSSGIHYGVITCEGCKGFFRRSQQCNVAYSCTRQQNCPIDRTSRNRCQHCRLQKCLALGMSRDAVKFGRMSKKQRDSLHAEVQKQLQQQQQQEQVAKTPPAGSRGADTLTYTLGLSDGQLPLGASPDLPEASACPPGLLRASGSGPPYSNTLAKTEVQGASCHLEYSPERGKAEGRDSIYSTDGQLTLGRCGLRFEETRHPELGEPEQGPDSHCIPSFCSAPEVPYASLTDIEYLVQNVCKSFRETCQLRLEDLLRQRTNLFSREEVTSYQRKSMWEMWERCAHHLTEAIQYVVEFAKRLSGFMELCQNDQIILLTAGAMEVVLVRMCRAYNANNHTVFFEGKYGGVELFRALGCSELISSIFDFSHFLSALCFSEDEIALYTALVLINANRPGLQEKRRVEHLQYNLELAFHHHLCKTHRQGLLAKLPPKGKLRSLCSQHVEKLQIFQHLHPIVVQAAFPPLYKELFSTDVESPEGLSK
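Luminescence from a UAS-regulated Photinus luciferase reporter in stably transfected Drosophila Schneider cells is measured; decreased signal marks ROR gamma inhibition. Fusion expression is induced by 700 uM copper sulfate for 20 hr.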
* marks the source's active call; other numbers are inactive results; ? = inconclusive; . = no result shown; [ ] = another dose, or the depositor's remark. Compounds with a hit are over-represented: about 6.4% of the library has one in this group of screens. The call rests on the fitted dose curve; in most records, active means well fitted curve in the direction sought with a large enough effect; inconclusive means small, poorly fitted or top-dose-only effect, or another doubt; inactive means no such curve, though single readings can be large; an effect the other way counts as inactive or inconclusive. On the % scale 0 is the no-effect control and ±100 the full control effect; potency means the concentration at half of the fitted maximal effect.

SMILES | Gal4-VP16 FLuc | Luc counter | RORgamma inh
CCOC(=O)c1c(C)[nH]c(C(=O)N/N=C/c2cccc(OC)c2)c1C | 1% | 2% | ?
O=C(NC(=S)NCc1nc2ccccc2[nH]1)c1ccc(F)cc1 | 7% | 3% | -30%
O=C(NCCc1ccccc1)Nc1cccc(Cl)c1 | 7% | 4% | 45%
CNC(=S)NCCN1CCOCC1 | -5% | -1% | -3%
O=C(NC(=O)c1ccccc1)Nc1ccccn1 | 1.6µM* | . | 0.5µM*
COc1ccc2ccccc2c1/C=N/NC(=O)c1cccc(Br)c1 | 3% | -6% | -35%
C/C(=N\Nc1cccc(C(=O)O)c1)c1ccc(Cl)s1 | -11% | . | ?
CCOC(=O)c1ccc(NCc2cccnc2)cc1 | 25% | . | 36%
O=C(Nc1ccc(Cl)c(Cl)c1)Nc1nnc(CC2=CCCCC2)s1 | 13µM* | 0% | ?
CCCCNc1nc(=S)[nH]c2cc(OC)c(OC)cc12 | 7.9µM* | -2% | 7.9µM*
c1ccc(C2[C@H]3CN(CC4CCCCC4)[C@H](c4ccccc4)C34CC2(c2cccnc2)C4)cc1 (stereo not given in full) | -4% | 1% | -28%
Cc1cc(=O)[nH]c(SCC(=O)c2ccc(C(C)C)cc2)n1 | ? | 9% | 1.1µM*
Cc1ccc(OCc2n[nH]c(=S)n2-c2ccc(Cl)cc2)cc1 | 3.2µM* | . | -38%[1.91 µM]
O=C(N/N=C\c1ccccc1)c1sccc1-n1cccc1 | -9% | -1% | ?
CC(C)/C=N/NC(=O)c1ccc(Cl)cc1 | -17% | -6% | -23%
CCOc1ccc2nc(/N=C/c3c(C)[nH]n(-c4ccccc4)c3=O)sc2c1 | -2% | ? | 42%
CC1(C)N([O-])C2=C(CCCC2)[N+]1=O | -1% | -7% | -6%
COc1cc(O)oc1C=Nc1ccc(C(=O)O)cc1 | 4% | 13µM* | -20%
O=C(Nc1nc2ccccc2[nH]1)C1CCCC1 | ? | ? | 7.1µM*
O=C(Nc1nc(-c2ccc(F)c(F)c2)cs1)c1ccc(OCC2CCCO2)cc1 (stereo not given) | -5% | . | -18%
O=C(Nc1nnc(SCc2ccccc2F)s1)c1ccco1 | ? | 0% | 45%
Cc1ccc(CC(=O)Nc2nnc(-c3ccc(F)cc3)o2)c(C)c1 | 3.2µM* | . | 2.5µM*
CC(=O)NC(C(=O)N1CCC(c2nc3ccccc3s2)CC1)C(C)C (stereo not given) | -1% | . | -24%
CC(=O)c1sc(N/N=C\c2ccccc2O)nc1C | 4µM* | -5% | 1.4µM*
CC(C)c1nnc(NC(=O)CCC(=O)N2CCN(Cc3ccc(F)cc3)CC2)s1 | -7% | . | -3%
SMILES | Gal4-VP16 FLuc | Luc counter | RORgamma inh
CN1C(=O)CSC1=Nc1cccc(Cl)c1 | -11% | . | 0%
COc1ccc2nc(C)c3c(c2c1)OC(C(C)(Cl)Br)C3 (stereo not given) | -23% | . | 5µM*
Nc1nonc1-n1nnc(C(=O)N/N=C/c2ccoc2)c1CSc1ccc(Cl)cc1 | 13µM* | . | 7.1µM*
CCCCCCCCCCCCC/C=C/[C@@H](O)[C@H](CO)NC(=O)CCCCCCCCCCCCCCC | -22% | 0% | -15%
O=[N+]([O-])c1cc(C(F)(F)F)cc([N+](=O)[O-])c1NCCN1CCNCC1 | 2% | . | -13%
CN(C)S(=O)(=O)c1cccc(NC(=O)COC(=O)c2ccc([N+](=O)[O-])o2)c1 | -18% | 3% | -13%
CC(/C=N/n1c(-c2ccc(Cl)cc2)n[nH]c1=S)=C\c1ccco1 | 4µM* | . | 3.2µM*
O=C(Nc1nc2ccccc2[nH]1)c1ccc(F)c(S(=O)(=O)N2CCOCC2)c1 | ? | -2% | 14µM*
Cc1cc(NC(=O)CCS(=O)(=O)c2nc(-c3ccccc3)cc(C(F)(F)F)n2)no1 | 7% | 3% | -4%
Cc1ccc(NC(=O)CN(C)C2CCCCC2)cc1Br | -7% | -1% | -13%
Cc1nc(C(=O)NNC(=O)c2ccc(C(F)(F)F)cc2)cs1 | ? | . | 5µM*
Cc1ccc(C(C)C)c(OCC(=O)N/N=C2\CC(=O)CC(C)(C)C2)c1 | 4% | . | 9%
CCc1nc(SCC(=O)Nc2cc(OC)ccc2OC)c2c(C)c(C)sc2n1 | 0% | . | -29%
O=C(NCc1ccccc1)NCC12CC3CC(CC(C3)C1)C2 | 0% | -3% | 1%
COC(=O)c1csc(C(=O)c2c[nH]c3ccccc23)n1 | 6% | 0%[39.9 µM] | 15%
Cc1cccc(NC(=S)NCc2ccc3c(c2)cc(C)n3C)c1C | -17% | -1% | 2%
NC(=S)N=Nc1c(O)n(CCCl)c2ccccc12 | 3.2µM* | 4% | 1µM*
O=C(O)c1ccc(/C=N/Nc2ccc(Cl)nn2)cc1 | -7% | . | -36%
COc1ccc(NC(=O)c2cc(-c3ccc(OC)c(OC)c3)nc3ccccc23)c(OC)c1 | 0% | . | 10%
Cc1cc(/C=C(\C#N)C(=O)NCc2ccco2)c(C)n1-c1ccc(C(=O)O)cc1 | -7% | -3% | -5%
O=C(CC(=O)N/N=C/c1ccccc1)NCc1ccccc1 | 1% | -3% | 2%
CCCCC/C=C\C[C@@H]1O[C@H]1/C=C/C(O)C/C=C\CCCC(=O)O (stereo not given in full) | 0% | 0% | 20%
COc1ccccc1COCC(O)CNCCc1ccc(C(F)(F)F)cc1 (stereo not given) | -8% | . | -2%
CN1C[C@@H]2C[C@H]1CN2c1cc2c(cc1F)c(=O)c(C(=O)O)cn2C1CC1 | -4% | . | -23%[10 µM]
CCOC(=O)C1CCN(C(=O)c2cc3c(=O)n4ccccc4nc3n2C)CC1 | -5% | -1% | 13%
SMILES | Gal4-VP16 FLuc | Luc counter | RORgamma inh
Cc1cccc(NC(=S)NC(C)CCc2ccccc2)c1 (stereo not given) | 3.2µM* | . | 7.1µM*
CCC1=NC(c2ccccc2)N(O)C1(C)C (stereo not given) | -1% | -2% | 2%
CC(=O)N1CCc2cc(S(=O)(=O)N3CCc4ccccc4C3)ccc21 | 1% | -1% | -2%
CCCCn1c(=O)c2ccccc2n2c(=S)[nH]nc12 | ? | . | 10µM*
COc1c(OC(C)=O)ccc(/C=C/c2ccc3ccccc3n2)c1[N+](=O)[O-] | ? | 3% | ?
COc1ccc(CN2CCN(C3CCC3)CC2CCO)cc1C (stereo not given) | -6% | . | -24%
CCN(CC)CC(=O)Nc1sc(C)cc1C(=O)c1ccc(C)cc1 | 6.3µM* | . | 3.2µM*
COc1cccc(CNC(=O)CN2C(=O)COc3ccc(S(=O)(=O)N4CCCC4)cc32)c1 | -12% | . | -4%
COc1ccc2c(c1)c1nc3ccccc3nc1n2Cc1ccc(OC)c(OC)c1 | ? | 2% | ?
CCOc1cccc(/C=N/NC(=O)c2cccnc2)c1O | 0.32µM* | . | 0.2µM*
O=C(/C=C/c1ccco1)NC(=S)Nc1ccccc1N1CCOCC1 | 8.9µM* | 7% | 2.8µM*
Cn1nc(C(=O)Nc2ccc(Cl)cc2)cc1C(=O)Nc1ccc(Cl)cc1 | -4% | . | -9%
CC(C)Oc1ccc(Cc2cnc(=S)[nH]c2N)cc1 | -24% | 0% | 11µM*
O=C(c1ccncc1)N(Cc1ccccc1)Cc1nc2ccccc2c(=O)[nH]1 | -6% | 2% | ?

Bioassay records as filed in PubChem.
